Here are results for 40 compounds from PubChem BioAssay (EPA / NIEHS).

Molecules are shown by their SMILES. The source made the active and inactive calls. The calls were made as follows: active = hit-call score of the fitted dose curve at least 0.9, where 1 is the maximum; inactive = score below 0.9.

Read-out in this test: ABC Transporter (ABCB1), ABCB1 (gene 5243)
In words: LTEA_HepaRG_ABCB1: Life Technologies and Expression Analysis (LTEA) Assay for ABC Transporter (ABCB1) using HepaRG (AID 2283460). Conditions: mRNA level, 48 h; actives raise or lower the signal. The method, then:
LTEA_HepaRG is a cell based, multiplexed-readout assay that uses HepaRG, a human liver cell line, with measurements taken at 48 hours after chemical dosing on a 96-well plate.LTEA_HepaRG_ABCB1 is one of 102 assay component(s) measured in the LTEA HepaRG cell culture assay. It is a marker of Steatosis/NR mediated transport.Data from the assay component LTEA_HepaRG_ABCB1 was analyzed into 1 endpoint. This assay endpoint, LTEA_HepaRG_ABCB1, was analyzed with bidirectional fitting relative to DMSO as the negative control and baseline of activity. Using a type of inducible reporter, measures of mRNA induction for gain or loss-of-signal activity can be used to understand regulation of transcription factor activity. To generalize the intended target to other relatable targets, this assay endpoint is annotated to the transporter intended target family, where the subfamily is ABC transporter.
A total of 1060 chemcials from the ToxCast library were tested in eight-point concentration-response experiments. Cell culture and cytotoxicity assays were conducted at Thermo Fisher Scientific's Custom Services facility (Madison, WI). A single lot of human HepaRG cells (Thermo Fisher Scientific, Frederick, MD) was used for the cell culture experiments. 96-well format collagen type I coated plates of human HepaRG cells were prepared using established methods. Briefly, cryopreserved HepaRG cells were thawed, plated at a density of approximately 100,000 cells/well in HepaRG Thaw, Plate, and General Purpose media (HPRG770, Thermo Fisher Scientific), and incubated for 48 hours. 0.5% DMSO was selected as vehicle control to balance the requisite need of DMSO in HepaRG cultures to maintain differentiation (for example, baseline metabolism, proportions of hepatocytes vs. cholangiocytes), while enabling further hepatic receptor pathway activation (for example, PXR and CAR) in response to chemical exposure. 48 hours after plating, the culture medium was replaced with HepaRG Serum-Free Incudtion Media. Cells were exposed to each test chemical in duplicate and maintained in CO2 incubators for another 48 hours. Chemical plates were thawed to room temperature and 200x concentrations of treatment groups were prepared. 8-point conentration-reponse curves were made with the highest exposure at 100 uM, followed by half-log dilutions, all in 0.5% DMSO. Each test plate contained variouse controls, induction positive controls (1mM phenobarbital), cytotoxicity positive controls ([…] aflatoxin B1), vehicle controls (0.5% DMSO), and total lysis controls (0.5% DMSO). Cell morphology images were taken using an Essen IncuCyte FLR automated microscope, with six 96-well plates imaged in about 24 minutes. Images were captured and exported and JPEG files. Spent culture media was transfered to black-well plates for the LDH assay, and remaining media was sorted at -80 C for later use. Cells were treated with RLT buffer and frozen until shipped for gene expression analysis. Total RNA was isolated from the cell suspension in 75 uL of Buffer RLT (Qiagen, Germantown, MD 20874) by Quintiles/Expression Analysis (Durham, NC) using a custom isolation procedure. Total RNA from each plate well was transferred to a preamplification plate. Fluidigm's 96.96 Dynamic ArrayTM (Fluidigm, Amsterdam, the Netherlands) technology was used for gene expression analyses by quantitative reverse transcription polymerase chain reaction (qRT-PCR, performed by Quintiles/Expression Analysis, Durham, NC)89. Standard TaqManTM Assays (Applied Biosystems/ThermoFisher Scientific, Foster City, CA) were used to assess the expression of 93 genes selected based on their selectivity and sensitivity to important hepatic receptors known to be modulated by environmental chemicals; importance in human hepatocyte functionality; and hepatotoxicity. […]
For `CCOc1cccc(C2(N3CCN(c4ccccc4)CC3)CCC(C)CC2)c1` (stereo not given), the outcome was inactive. The same measure, in the same setting: next, `O=C(Oc1ccc(Br)cc1)N1CCN2CCC1CC2`: “inactive”; `CN(C)C(=O)Nc1ccc(Cl)cc1`: “inactive”; `O=C(O)C1C2CCC(O2)C1C(=O)O` (stereo not given): “inactive”. The same measure, in the same setting: next, `c1ccc2c(c1)oc1ccccc12`: “inactive”; `Cc1ccc(N=C=O)cc1N=C=O`: “inactive”. Turning to `Nc1ccc(N=Nc2ccccc2)cc1`, the AC50 was 15.5 µM (active).

As for `CCCCCCCCn1sccc1=O`, the call was inactive. The same measure, in the same setting: as for `CN(C)c1ccc(C(=O)c2ccc(N(C)C)cc2)cc1`, the entry is “inactive”. The same measure, in the same setting: next, `CCNS(=O)(=O)C(F)(F)C(F)(F)C(F)(F)C(F)(F)C(F)(F)C(F)(F)C(F)(F)C(F)(F)F`: “inactive”; `CC(C)N(Cc1ccccc1)C(=O)C(C)(C)C`: “inactive”; `CCOC(=O)[C@]1(c2ccccc2)Oc2ccccc2[C@@H]1N`: “inactive”.

With `Nc1ccc(Cl)cc1N`, the AC50 was 19.6 µM (active). Turning to `Oc1ccccc1Cl`, the result was inactive. Same read-out and setting: next, `C1=Cc2cccc3cccc1c23`: “inactive”; `OCCCBr`: “inactive”. As to `CC(C)(O)c1cnn2c(-c3ccc(F)c(-c4c(F)cccc4C#N)c3)cnc2n1`, the AC50 was 0.438 µM (active). For the compound `Cc1cccc(N)c1N`, the result was inactive. On the same count and under the same terms, next, `CN(C)[C@@H]1C(=O)C(C(N)=O)=C(O)[C@@]2(O)C(=O)C3=C(O)c4c(O)cccc4[C@@](C)(O)[C@H]3C[C@@H]12`: “inactive”. Same read-out and setting: next, `COC(=O)Nc1nc2ccccc2[nH]1`: “inactive”. Still for that read-out and setting: next, `ClC1=C(Cl)[C@]2(Cl)[C@H]3[C@H]([C@@H]4C=C[C@H]3C4)[C@@]1(Cl)C2(Cl)Cl`: “inactive”. For `ClCCOCCCl`, the call was inactive. Same read-out and setting: next, `Clc1ccc(Cl)c(Cl)c1`: “inactive”. With `CCCCCCCCCCCCCN1CC(C)OC(C)C1` (stereo not given), the call was inactive. As to `Oc1ccc2ccc3cccc4ccc1c2c34`, the outcome was inactive.

Consider `COc1cc(C=O)cc2c1[C@H](COC(N)=O)[C@]1(OC(C)=O)ON2C[C@H]2[C@@H]1N2C(C)=O`, for which the AC50 is 24.3 µM (active).

For the compound `[O-][Cl+]O`, the outcome was inactive. The same measure, in the same setting: as for `CCC12COCN1COC2`, the entry is “inactive”; as for `Nc1ccc(Oc2ccc(N)cc2)cc1`, “inactive”; as for `CCN(CC)N=O`, “inactive”. For `[As]#[In]`, the outcome was inactive. With `N#CC(Br)(Br)C(N)=O`, the result was inactive. Turning to `Nc1ccc(Cc2ccc(N)cc2)cc1`, the compound was classed as inactive. The same measure, in the same setting: as for `COP(=S)(OC)SCN1C(=O)c2ccccc2C1=O`, the entry is “inactive”; as for `Clc1ccccc1Cl`, “inactive”; as for `Cc1ccc(N)c(N)c1`, “inactive”. Still for that read-out and setting: as for `O=Cc1ccco1`, the entry is “inactive”; as for `O=C(Nc1ccccc1)c1ccccc1I`, “inactive”; as for `Brc1ccc(Oc2ccccc2)cc1`, “inactive”. Turning to `ClC1=C(Cl)C2(Cl)C3C(Cl)C=CC3C1(Cl)C2(Cl)Cl` (stereo not given), the AC50 was 1.45 µM (active).

By AC50 is commonly meant the concentration at which the activity in the assay is half-maximal.
